Reference: PubChem BioAssay AID686971 (National Center for Advancing Translational Sciences (NCATS), 2013)
Among all 360,000 compounds or so, about 7,500 (2.1%) were called active. A call without a number means that no potency is given here. Inconclusive results (about 8%) are left out. Calls come from the whole dose curve; as a rule, active = well fitted cell-killing curve with a large enough effect; inconclusive = small, poorly fitted or top-dose-only effect, or effect the other way, or another doubt; inactive = no such curve, though single readings can be large or run the other way. Many of the other results were omitted from the sample, so actives are more common in it than they were.

Test: qHTS for induction of synthetic lethality in tumor cells producing 2HG: qHTS for the HT-1080-IDH1KD cell line
Settings: HT-1080 IDH1 knockdown viability, ATP luminescence, 48 h; series mostly up to 46.1 µM
In short: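 After a 2 h attachment period, IDH1KD HT-1080 cells took pin-transferred compound for 48 h at 37 °C; ATP-based luminescence after 10 min room-temperature reagent incubation reported viability.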
Potency is the fitted concentration of half-maximal effect.

Row | SMILES | Potency
1 | Cc1ccc(-c2csc(-c3cc(C)on3)n2)cc1 | inactive
2 | C[C@H]1CN([C@@H](C)CO)C(=O)CCCn2nncc2CO[C@@H]1CN(C)S(=O)(=O)c1cccc(C#N)c1 | inactive
3 | CC1=C(C(=O)N2CCOCC2)CC(CC(=O)NCc2cccs2)C(=O)N1CCCN1CCCC1=O (centres undefined) | inactive
4 | Cc1nc2c(OCc3ccc(Cl)cc3)cccn2c1N(C)Cc1cccs1 | 16.4 µM (active)
5 | O=C(CC(O)(C(F)(F)F)C(F)(F)F)Nc1ccc(Cl)c(Cl)c1 | 11.6 µM (active)
6 | O=C1NC(O)CCN1C1CC(O)C(CO)O1 (centres undefined) | inactive
7 | CCCNC(=O)C1(C)CCN(C(=O)c2cc(F)ccc2C)C1 (centres undefined) | inactive
8 | COCCNC(=O)c1cc2c(Br)ccc(Br)c2nc1N | inactive
9 | CN(Cc1ccccc1)C(=O)CCC1CCN(C(=O)c2ccco2)CC1 | inactive
10 | Nc1nonc1-n1nnc(C(=O)N/N=C/c2ccccc2O)c1CN1CCCC1 | 14.6 µM (active)
11 | COc1ccc(S(=O)(=O)N[C@@H]2C=C[C@@H](CC(=O)N3CCc4ccccc4C3)O[C@@H]2CO)cc1 | inactive
12 | Cc1cc2c3ccccc3[nH]c(=O)n2n1 | inactive
13 | COc1ccc(-c2nc3ccccc3c(=O)n2CCc2ccc(O)cc2)cc1 | inactive
14 | Cc1cc(C)c2c(=O)n3c(nc2c1)C(CC(C)C)NC(=O)c1cc2ccccc2cc1-3 (centres undefined) | inactive
15 | Cc1ccccc1OS(=O)(=O)c1cccc([N+](=O)[O-])c1 | inactive
16 | CC(Nc1nc(C(F)(F)F)nc2ccccc12)c1cccs1 (centres undefined) | 16.4 µM (active)
17 | COc1ccc(OCCC(=O)c2ccc(OC)cc2)cc1 | 20.6 µM (active)
18 | CC(C)(C)c1ccc(S(=O)(=O)NC(=O)C2(C)CCN2C(=O)CC2CC2)cc1 (centres undefined) | inactive
19 | O=C1CC[C@@H](C(=O)N2CSC[C@@H]2C(=O)Nc2ccc(C(F)(F)F)cc2)N1 | inactive
20 | CC(=O)Nc1ccc2nc(NC(=O)CS(=O)(=O)c3ccc(F)cc3)sc2c1 | inactive
21 | CC(C)[C@H](NC(=O)N1CC(=O)Nc2ccccc21)C(=O)N[C@@H](Cc1c[nH]c2ccccc12)C(=O)O | inactive
22 | COc1ccc(-c2cc(C(=O)N/N=C/c3cccnc3)c3ccccc3n2)c(OC)c1 | inactive

Row | SMILES | Potency
23 | CSc1ncnc2c1ncn2CCCNCc1cccs1 | inactive
24 | OCCN1CCN(c2ncnc3c2ncn3[C@H]2CN(Cc3ccco3)C[C@@H](CO)O2)CC1 | inactive
25 | COc1ccc(CCNC(=O)CN(c2ccccc2)S(=O)(=O)c2ccccc2)cc1 | inactive
26 | O=C1CCC(C(=O)OCC(=O)Nc2ccc(OC(F)F)cc2)=NN1 | inactive
27 | CC(C)c1ccc(CC(=O)N2CCC2(C)C(=O)NS(=O)(=O)c2ccc(C(C)(C)C)cc2)cc1 (centres undefined) | inactive
28 | COc1ccc(N2c3ccccc3CN(Cc3ccccc3)[C@@H](C)[C@H]2Cc2ccc(-c3ccccc3)cc2)cc1 | inactive
29 | O=C1/C(=C\c2ccc([N+](=O)[O-])cc2)CS(=O)(=O)C/C1=C/c1ccc([N+](=O)[O-])cc1 | 3.66 µM (active)
30 | O=C(Nc1ccc(Cl)cc1)c1csc([C@@H]2O[C@H](CO)[C@H](O)[C@H](O)[C@H]2O)n1 | inactive
31 | COc1ccc(C(C(O)C(=O)c2c[nH]c3ccccc23)N2CCN(c3ccccc3)CC2)cc1 (centres undefined) | inactive
32 | CC(CC(=O)O)C(=O)c1ccc(Cl)c([N+](=O)[O-])c1 (centres undefined) | inactive
33 | O=C(NCc1cccnc1)c1cc(C2CCCN(C(=O)C3CCCCC3)C2)on1 (centres undefined) | inactive
34 | COc1ccc(C(=O)NCC[N+](C)(C)C)cc1 | inactive
35 | CCOC(=O)[C@]12CCCC=C1N(Cc1cccc3ccccc13)C(=O)[C@H](CC(=O)NCC13CC4CC(CC(C4)C1)C3)C2 | 23.1 µM (active)
36 | CC(C)c1ccc(NC(=O)[C@@H](NC(=O)N2CC(=O)Nc3ccccc32)C(C)C)cc1 | 13 µM (active)
37 | Cn1cnc(S(=O)(=O)N2C[C@@H](O)COC[C@@H]3O[C@H](CC(=O)NC4CCC4)CC[C@H]32)c1 | inactive
38 | C=CCc1ccc(OCCOc2cccc(/C=N/n3cnnc3)c2)c(OC)c1 | inactive
39 | CCNC(=O)C1(C)CCCN1C(=O)c1ccc(N(C)C)cc1 (centres undefined) | inactive
40 | Cc1nc(/N=C(\N)NC(=O)NC2CCCCC2)nc2ccccc12 | 14.6 µM (active)
41 | C[C@@H]1CN([C@@H](C)CO)C(=O)c2cc(Br)cnc2O[C@H]1CN(C)Cc1ccc(-c2ccccc2)cc1 | inactive
42 | COc1cccc(-c2cc3nc(NCc4ccccc4OC)n(C)c(=O)c3s2)c1 | inactive
43 | COc1ccc(CN2CCC(n3nccc3NC(=O)CCCc3ccccc3)CC2)cc1C | 18.4 µM (active)
44 | O=C1C(Cl)=C(Oc2ccccc2)C(=O)c2ccccc21 | 2.59 µM (active)

Row | SMILES | Potency
45 | COc1ccc(CCNC(=O)Nc2ccc3c(c2)c(=O)n(C)n3C)cc1OC | inactive
46 | COc1ccc(C(=O)Nc2ccccc2C(=O)N/N=C/c2ccc(O)c(OC)c2)cc1 | 6.51 µM (active)
47 | COc1ccccc1NC(=O)C(CC(=O)O)Cc1cc(C)cc(C)c1 (centres undefined) | inactive
48 | O=C(Nc1cccc2ccccc12)NC1CC1 | inactive
49 | Cc1ccc(S(=O)(=O)N(C)C2(C)CCS(=O)(=O)C2)cc1 (centres undefined) | inactive
50 | COc1cc(/C=C/C(=O)N2c3ccccc3Sc3ccc(C(F)(F)F)cc32)cc(OC)c1OC | inactive
51 | Cc1onc(-c2c(Cl)cccc2Cl)c1C(=O)c1c[nH]c(C(=O)NC2CC2)c1 | inactive
52 | COc1ccc(CCNC(=O)c2cnc(Cl)c(Cl)c2)cc1 | inactive
53 | CCOC(=O)c1c(C(C#N)C#N)cc(C)nc1C | inactive
54 | CC1(c2cccc(Br)c2)NC(=O)N(CC(=O)NCCC2=CCCCC2)C1=O (centres undefined) | inactive
55 | CCOC(=O)c1c(C)[nH]c2c1-c1ccccc1C(=O)C2=O | 2.91 µM (active)
56 | Cc1ccccc1C(=O)Nc1ccc(N2CCCCCC2)cc1 | 14.6 µM (active)
57 | CCNC(=S)Nc1ccc2c(c1)c(=O)n(C)n2Cc1ccc(Cl)cc1 | inactive
58 | O=C1NC[C@@H](CCCCN2CCN(CCc3ccc(O)cc3)C(=O)C2=O)N(CC2CCCCC2)C1=O | inactive
59 | CC(C)CN1CCC1(C)C(=O)Nc1ccc(OC(F)F)cc1 (centres undefined) | inactive
60 | COc1ccc(CCNC(=O)Cc2ccc(C)cc2)cc1OC | inactive
61 | CCCCN1CC(C)(C)[C@H](CC(=O)Nc2ccc(Br)cc2)C1=O | inactive
62 | CCCn1c(N)c(C(=O)CSc2nnc(Cc3cccs3)n2C2CC2)c(=O)[nH]c1=O | inactive
63 | FC(F)(F)c1ccccc1Cc1c(-c2ccccc2)nc2c3ccccc3ccn12 | inactive
64 | CCCCN1C(=O)C(CC(=O)NC(c2ccccc2)c2ccccc2)CC(C(=O)N2CCOCC2)=C1C (centres undefined) | inactive
